From the supplement of paper PMC9262897, “Low-cost anti-mycobacterial drug discovery using engineered E. coli” (Nature Communications, 2022)
Where a name gives a salt, the structure may show the parent alone. ± gives the standard deviation of the averaged measurements.

Tests used:
Assay in all cases: growth (OD600 after 10 h); higher = more growth (less inhibition)
[1] = test system: E. coli TESEC Alr+ wild-type control; details: compound 0.1 mM; raw OD600 reference: median of DMSO wells 0.241, cell-free background 0.041
Experimental: (§1)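 TESEC Mtb Alr E. coli, or the Alr+ wild-type control, in 384-well plates with Prestwick library compounds at 0.1 mM and 1% DMSO, across arabinose induction levels of 1E3 to 1E7 nM. Growth is read as OD600 after 10 h at 37 °C in triplicate biological replicates.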

E. coli TESEC Mtb Alr [2] = details: compound 0.1 mM
Experimental: as §1

E. coli TESEC Mtb Asd = details: compound 0.1 mM
Experimental: (§2)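 TESEC E. coli strains in which the native enzyme is deleted and replaced by arabinose-inducible Mtb Asd, DapB, CysH or TrpD, each grown in its selective medium. Strains were screened against the Prestwick library at 0.1 mM and 1% DMSO in 384-well format at low and high arabinose induction. Growth is read as OD600 after 10 h in triplicate.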

E. coli TESEC Mtb DapB = details: compound 0.1 mM
Experimental: as §2

[3] = test system: E. coli TESEC Alr+ wild-type control; details: compound 0.1 mM; raw OD600 reference: median of DMSO wells 0.49, cell-free background 0.052
Experimental: (§3)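 TESEC Mtb Alr E. coli (ΔaraC ΔtolC ΔentC Δalr ΔdadX, arabinose-inducible Mtb Alr) or the Alr+ wild-type control strain, grown in defined M9-fructose medium without D-alanine in 96-well plates with Prestwick library compounds at 0.1 mM and 1% DMSO. Low Alr induction is 0.1 µM arabinose and high induction is 10 mM arabinose.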

E. coli TESEC Mtb Alr [4] = details: compound 0.1 mM; remark: listed apart in the source
Experimental: as §3

[5] = arabinose 1000 nM, raw OD600 reference: median of DMSO wells 0.294, cell-free background 0.041
[6] = arabinose 10000 nM, raw OD600 reference: median of DMSO wells 0.264, cell-free background 0.041
[7] = arabinose 100000 nM, raw OD600 reference: median of DMSO wells 0.201, cell-free background 0.041
[8] = arabinose 1000000 nM, raw OD600 reference: median of DMSO wells 0.193, cell-free background 0.041
[9] = arabinose 10000000 nM, raw OD600 reference: median of DMSO wells 0.146, cell-free background 0.041
[10] = arabinose induction (level): High, raw OD600 reference: median of DMSO wells 0.331, cell-free background 0.041
[11] = arabinose induction (level): Low, raw OD600 reference: median of DMSO wells 0.417, cell-free background 0.041
[12] = arabinose induction (level): High, raw OD600 reference: median of DMSO wells […], cell-free background 0.041
[13] = arabinose induction (level): Low, raw OD600 reference: median of DMSO wells 0.227, cell-free background 0.041
[14] = arabinose 100 nM, raw OD600 reference: median of DMSO wells 0.413, cell-free background 0.052
[15] = arabinose 10000000 nM, raw OD600 reference: median of DMSO wells […], cell-free background 0.052

Row | SMILES | growth [1] | growth (E. coli TESEC Mtb Alr [2]; [5]) | growth (E. coli TESEC Mtb Alr [2]; [6]) | growth (E. coli TESEC Mtb Alr [2]; [7]) | growth (E. coli TESEC Mtb Alr [2]; [8]) | growth (E. coli TESEC Mtb Alr [2]; [9]) | growth (E. coli TESEC Mtb Asd; [10]) | growth (E. coli TESEC Mtb Asd; [11]) | growth (E. coli TESEC Mtb DapB; [12]) | growth (E. coli TESEC Mtb DapB; [13]) | growth [3] | growth (E. coli TESEC Mtb Alr [4]; [14]) | growth (E. coli TESEC Mtb Alr [4]; [15])
1 | Brc1c(NC2=NCCN2)ccc2nccnc12 [Brimondine L-Tartrate] | 0.209 ± 0.0033 | 0.2878 ± 0.0023 | 0.26 ± 0.0099 | 0.187 ± 0.016 | 0.172 ± 0.011 | 0.152 ± 0.0034 | 0.271 ± 0.038 | 0.368 ± 0.061 | 0.19 ± 0.02 | 0.237 ± 0.033 | 0.46 ± 0.032 | 0.416 ± 0.015 | 0.343 ± 0.004
2 | CC(=O)O[C@]1(C(C)=O)CC[C@H]2[C@@H]3C=C(C)C4=CC(=O)CC[C@@H]4[C@H]3CC[C@@]21C [Nomegestrol acetate] | 0.1345 ± 0.001 | 0.127 ± 0.02 | 0.0606 ± 0.0005 | 0.124 ± 0.0062 | 0.061 ± 0.0017 | 0.0997 ± 0.0051 | 0.126 ± 0.018 | 0.104 ± 0.0027 | 0.144 ± 0.014 | 0.129 ± 0.0045 | 0.14 ± 0.0081 | 0.229 ± 0.082 | 0.0935 ± 0.015
3 | CNC(=O)c1c(I)c(C(=O)NCC(=O)Nc2c(I)c(C(=O)O)c(I)c(C(=O)NCCO)c2I)c(I)c(N(C)C(C)=O)c1I [Ioxaglic acid] | 0.239 ± 0.0087 | 0.2972 ± 0.0024 | 0.28 ± 0.0056 | 0.219 ± 0.0065 | 0.215 ± 0.015 | 0.139 ± 0.0059 | 0.343 ± 0.027 | 0.359 ± 0.048 | 0.198 ± 0.013 | 0.211 ± 0.013 | 0.606 ± 0.023 | 0.426 ± 0.0094 | 0.3518 ± 0.0018
4 | CCn1cc(C(=O)O)c(=O)c2cc(F)c(N3CCNCC3)cc21 [Norfloxacin] | 0.04437 ± 0.00025 | 0.0427 ± 0.00078 | 0.0398 ± 0.00098 | 0.0437 ± 0.00036 | 0.0398 ± 0.0006 | 0.0437 ± 0.00035 | 0.0546 ± 0.0041 | 0.0626 ± 0.0092 | 0.0581 ± 0.00065 | 0.0745 ± 0.015 | 0.0524 ± 0.0022 | 0.0551 ± 0.002 | 0.05117 ± 0.00047
5 | Nc1c(Br)cc(Br)cc1CN[C@H]1CC[C@H](O)CC1 [Ambroxol hydrochloride] | 0.202 ± 0.0077 | 0.256 ± 0.014 | 0.283 ± 0.0086 | 0.18 ± 0.031 | 0.1617 ± 0.0016 | 0.149 ± 0.0085 | 0.168 ± 0.021 | 0.318 ± 0.06 | 0.204 ± 0.015 | 0.221 ± 0.029 | 0.626 ± 0.055 | 0.406 ± 0.0096 | 0.312 ± 0.015
6 | CCCC(=O)Nc1ncnc2c1ncn2[C@@H]1O[C@@H]2COP(=O)(O)O[C@H]2[C@H]1OC(=O)CCC [Bucladesine sodium salt] | 0.25 ± 0.0053 | 0.31 ± 0.019 | 0.275 ± 0.0043 | 0.206 ± 0.015 | 0.189 ± 0.0065 | 0.138 ± 0.012 | 0.355 ± 0.06 | 0.47 ± 0.008 | 0.2 ± 0.016 | 0.218 ± 0.014 | 0.565 ± 0.093 | 0.405 ± 0.011 | 0.362 ± 0.013
7 | CC(=O)Oc1ccccc1C(=O)Oc1ccccc1C(=O)O [Acetylsalicylsalicylic acid] | 0.253 ± 0.0046 | 0.275 ± 0.0063 | 0.266 ± 0.016 | 0.203 ± 0.011 | 0.181 ± 0.0064 | 0.142 ± 0.0078 | 0.325 ± 0.1 | 0.421 ± 0.069 | 0.19 ± 0.014 | 0.209 ± 0.0043 | 0.449 ± 0.04 | 0.4179 ± 0.0027 | 0.352 ± 0.023
8 | CCCCNc1ccc(C(=O)OCCN(C)C)cc1 | 0.208 ± 0.0034 | 0.273 ± 0.006 | 0.255 ± 0.003 | 0.186 ± 0.0077 | 0.166 ± 0.0023 | 0.146 ± 0.0066 | 0.266 ± 0.033 | 0.354 ± 0.021 | 0.174 ± 0.019 | 0.186 ± 0.0082 | 0.468 ± 0.0089 | 0.396 ± 0.019 | 0.346 ± 0.018
9 | NC[C@@H]1O[C@H](O[C@H]2[C@@H](O)[C@H](O[C@@H]3[C@@H](O)[C@H](N)C[C@H](N)[C@H]3O[C@H]3O[C@H](CN)[C@@H](O)[C@H](O)[C@H]3N)O[C@@H]2CO)[C@H](N)[C@@H](O)[C@@H]1O [Neomycin sulfate] | 0.249 ± 0.0054 | 0.305 ± 0.009 | 0.287 ± 0.0035 | 0.219 ± 0.015 | 0.19 ± 0.005 | 0.163 ± 0.0028 | 0.271 ± 0.043 | 0.389 ± 0.021 | 0.187 ± 0.018 | 0.245 ± 0.041 | 0.453 ± 0.037 | 0.4232 ± 0.0036 | 0.343 ± 0.013
10 | CC=CC1=C(C(=O)O)N2C(=O)[C@@H](NC(=O)[C@H](N)c3ccc(O)cc3)[C@H]2SC1 [Cefprozil] | 0.223 ± 0.0095 | 0.303 ± 0.0056 | 0.269 ± 0.016 | 0.184 ± 0.0039 | 0.194 ± 0.021 | 0.163 ± 0.0058 | 0.259 ± 0.048 | 0.417 ± 0.022 | 0.204 ± 0.0084 | 0.255 ± 0.039 | 0.543 ± 0.068 | 0.414 ± 0.017 | 0.374 ± 0.015
11 | COC(=O)Nc1nc2cc(C(=O)c3ccc(F)cc3)ccc2[nH]1 [Flubendazol] | 0.249 ± 0.026 | 0.307 ± 0.032 | 0.2591 ± 0.00086 | 0.197 ± 0.028 | 0.191 ± 0.0051 | 0.141 ± 0.0081 | 0.43 ± 0.019 | 0.491 ± 0.029 | 0.2 ± 0.01 | 0.231 ± 0.03 | 0.6 ± 0.078 | 0.414 ± 0.018 | 0.435 ± 0.011
12 | CC#C[C@]1(O)CC[C@H]2[C@@H]3CCC4=CC(=O)CCC4=C3[C@@H](c3ccc(N(C)C)cc3)C[C@@]21C [Mifepristone] | 0.142 ± 0.0098 | 0.181 ± 0.013 | 0.207 ± 0.016 | 0.138 ± 0.0049 | 0.0733 ± 0.003 | 0.1374 ± 0.00076 | 0.241 ± 0.077 | 0.216 ± 0.015 | 0.199 ± 0.0078 | 0.236 ± 0.013 | 0.337 ± 0.037 | 0.411 ± 0.009 | 0.116 ± 0.012
13 | CCCCCCCCCCCCCCCC[N+](C)(C)CCN(Cc1ccc(OC)cc1)c1ncccn1 [Thonzonium bromide] | 0.0453 ± 0.0014 | 0.08477 ± 0.00045 | 0.0958 ± 0.0043 | 0.0909 ± 0.0047 | 0.0447 ± 0.003 | 0.0932 ± 0.0021 | 0.0571 ± 0.0024 | 0.059 ± 0.0013 | 0.05637 ± 0.00046 | 0.0589 ± 0.002 | 0.0464 ± 0.00035 | 0.226 ± 0.15 | 0.112 ± 0.01
14 | C[C@]12C=CC(=O)C=C1CC[C@@H]1[C@@H]2C(=O)C[C@@]2(C)[C@H]1CC[C@]2(O)C(=O)CO [Prednisone] | 0.221 ± 0.01 | 0.298 ± 0.017 | 0.256 ± 0.0052 | 0.203 ± 0.012 | 0.173 ± 0.0063 | 0.162 ± 0.0056 | 0.237 ± 0.029 | 0.414 ± 0.042 | 0.185 ± 0.0094 | 0.267 ± 0.014 | 0.479 ± 0.044 | 0.412 ± 0.005 | 0.352 ± 0.019
